The source made the active and inactive calls. Calls come from the whole dose curve; as a rule, active = well fitted curve in the direction sought with a large enough effect; inconclusive = small, poorly fitted or top-dose-only effect, or another doubt; inactive = no such curve, though single readings can be large or run the other way.

Experimental findings from PubChem BioAssay (NCATS) are described below.

A short description of the assay: qHTS for compounds that reverse cellular toxicity of Amyloid beta (A-beta) peptide in yeast: LOPAC Validation Assay (AID 720559).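 Note: plate controls were DMSO for no effect and equimolar ferric chloride plus clioquinol rescue for full effect.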 Conditions: yeast expressing A-beta; series mostly up to 46.1 µM; growth rescue, positive = activation: at the top concentration. The procedure, abridged:
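Yeast expressing toxic A-beta grown with pinned compounds at 30 C for 48 hr. Growth measured as absorbance at 600 nm; data normalized to DMSO and to an equimolar FeCl3/clioquinol mixture as positive control.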
On the technique in general: qHTS replaces the single test concentration by a dilution series.
Turning to `CN1C(=O)CCS(=O)(=O)C1c1ccc(Cl)cc1` (stereo unspecified), the “growth rescue, positive = activation” value is -2.93% (inactive).
The same measure, in the same setting: for `CCC1(c2ccc(N)cc2)CCC(=O)NC1=O` (stereo unspecified) the value was 0.448% (inactive).
Same read-out and setting: the value for `O=c1[nH]oc2c1CCNC2` was -2.12% (inactive); that for `O=C(O)CCCc1ccc(N(CCCl)CCCl)cc1` was -0.288% (inactive); that for `CC(=O)N1CCN(c2ccc(OC[C@H]3CO[C@](Cn4ccnc4)(c4ccc(Cl)cc4Cl)O3)cc2)CC1` was -48.1% (inactive).
On the same count and under the same terms, for `COc1ccc2c(c1OC)C(=O)O[C@H]2[C@@H]1c2cc3c(cc2CCN1C)OCO3` the value was 2.42% (inactive).
Consider `C=C(C)[C@H]1CN[C@H](C(=O)O)[C@H]1CC(=O)O`, for which the “growth rescue, positive = activation” value was -1.26% (inactive).
On the same count and under the same terms, the value for `CC(C)(C)NCC(O)c1ccccc1Cl` (stereo unspecified) was -4.42% (inactive); that for `O=P1(N(CCCl)CCCl)NCCCO1` (stereo unspecified) was -2.09% (inactive).
On the same count and under the same terms, for `O=C(CCCN1CCC2(CC1)C(=O)NCN2c1ccccc1)c1ccc(F)cc1` the value was -8.58% (inactive); for `Cc1ncsc1CCCl`, -4.27% (inactive); for `CC(C)c1cccc(C(C)C)c1O`, -3.43% (inactive).
Consider `CCCCC/C=C\C/C=C\C/C=C\C/C=C\CCCC(=O)NCC(=O)O`, for which the “growth rescue, positive = activation” value was 3.34% (inactive).
Same read-out and setting: for `NCCc1ccc(O)cc1` the value was -2.82% (inactive).
Same read-out and setting: for `CC(NC(C)(C)C)C(=O)c1cccc(Cl)c1` (stereo unspecified) the value was 4.31% (inactive).
`CC(C)N(CCC(C(N)=O)(c1ccccc1)c1ccccn1)C(C)C` (stereo unspecified): the outcome was inactive.
